HP1b chromo inh = HTS for Inhibitors of HP1-beta Chromodomain Interactions with Methylated Histone Tails; Chromobox protein homolog 1 (Homo sapiens), P83916; AlphaScreen HP1-beta / biotin-H3K9me3 peptide binding; Potency, µM (doses to about 114 µM), usual class: inhibitors; 0.56% of 390,000 active; AID 540317, 2011; note: nearly all actives have a fitted effect of over 70% in size
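AlphaScreen: HP1-beta (50 nM) preformed 30 min with biotin-H3(1-18)K9me3 peptide (50 nM) in PBS pH 7.4, 0.01% Tween-20. Compound added for 30 min at RT, then streptavidin donor/nickel chelate acceptor beads (10 ug/mL) for 30 min.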
G9a block = qHTS Assay for Inhibitors of Histone Lysine Methyltransferase G9a | Histone-lysine N-methyltransferase EHMT2 (Homo sapiens), Q96KQ7 | G9a H3K9 monomethylation, AlphaScreen, 2 h | Potency, µM (top dose mostly 102 µM), hits mostly inhibitors | 8.8% of 350,000 active | AID 504332, 2011; note: nearly all actives have a fitted effect of over 75% in size
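Signal arises when biotinylated H3K9 peptide, once monomethylated, bridges streptavidin donor and antibody-captured acceptor beads. Enzyme at 20 nM was preincubated 15 min with test compounds; peptide 500 nM and SAM 20 uM then reacted for 2 h.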
BAZ2B inh = qHTS Assay for Inhibitors of BAZ2B; Bromodomain adjacent to zinc finger domain protein 2B (Homo sapiens), Q9UIF8; 4.4% of 360,000 active; Potency, µM (series often up to 114 µM), actives largely listed as inhibitors; AlphaScreen BAZ2B-H3K14Ac peptide displacement; note: nearly all actives have a fitted effect of over 60% in size
Target sequence (Q9UIF8 whole entry, looked up, the tested form may be a part): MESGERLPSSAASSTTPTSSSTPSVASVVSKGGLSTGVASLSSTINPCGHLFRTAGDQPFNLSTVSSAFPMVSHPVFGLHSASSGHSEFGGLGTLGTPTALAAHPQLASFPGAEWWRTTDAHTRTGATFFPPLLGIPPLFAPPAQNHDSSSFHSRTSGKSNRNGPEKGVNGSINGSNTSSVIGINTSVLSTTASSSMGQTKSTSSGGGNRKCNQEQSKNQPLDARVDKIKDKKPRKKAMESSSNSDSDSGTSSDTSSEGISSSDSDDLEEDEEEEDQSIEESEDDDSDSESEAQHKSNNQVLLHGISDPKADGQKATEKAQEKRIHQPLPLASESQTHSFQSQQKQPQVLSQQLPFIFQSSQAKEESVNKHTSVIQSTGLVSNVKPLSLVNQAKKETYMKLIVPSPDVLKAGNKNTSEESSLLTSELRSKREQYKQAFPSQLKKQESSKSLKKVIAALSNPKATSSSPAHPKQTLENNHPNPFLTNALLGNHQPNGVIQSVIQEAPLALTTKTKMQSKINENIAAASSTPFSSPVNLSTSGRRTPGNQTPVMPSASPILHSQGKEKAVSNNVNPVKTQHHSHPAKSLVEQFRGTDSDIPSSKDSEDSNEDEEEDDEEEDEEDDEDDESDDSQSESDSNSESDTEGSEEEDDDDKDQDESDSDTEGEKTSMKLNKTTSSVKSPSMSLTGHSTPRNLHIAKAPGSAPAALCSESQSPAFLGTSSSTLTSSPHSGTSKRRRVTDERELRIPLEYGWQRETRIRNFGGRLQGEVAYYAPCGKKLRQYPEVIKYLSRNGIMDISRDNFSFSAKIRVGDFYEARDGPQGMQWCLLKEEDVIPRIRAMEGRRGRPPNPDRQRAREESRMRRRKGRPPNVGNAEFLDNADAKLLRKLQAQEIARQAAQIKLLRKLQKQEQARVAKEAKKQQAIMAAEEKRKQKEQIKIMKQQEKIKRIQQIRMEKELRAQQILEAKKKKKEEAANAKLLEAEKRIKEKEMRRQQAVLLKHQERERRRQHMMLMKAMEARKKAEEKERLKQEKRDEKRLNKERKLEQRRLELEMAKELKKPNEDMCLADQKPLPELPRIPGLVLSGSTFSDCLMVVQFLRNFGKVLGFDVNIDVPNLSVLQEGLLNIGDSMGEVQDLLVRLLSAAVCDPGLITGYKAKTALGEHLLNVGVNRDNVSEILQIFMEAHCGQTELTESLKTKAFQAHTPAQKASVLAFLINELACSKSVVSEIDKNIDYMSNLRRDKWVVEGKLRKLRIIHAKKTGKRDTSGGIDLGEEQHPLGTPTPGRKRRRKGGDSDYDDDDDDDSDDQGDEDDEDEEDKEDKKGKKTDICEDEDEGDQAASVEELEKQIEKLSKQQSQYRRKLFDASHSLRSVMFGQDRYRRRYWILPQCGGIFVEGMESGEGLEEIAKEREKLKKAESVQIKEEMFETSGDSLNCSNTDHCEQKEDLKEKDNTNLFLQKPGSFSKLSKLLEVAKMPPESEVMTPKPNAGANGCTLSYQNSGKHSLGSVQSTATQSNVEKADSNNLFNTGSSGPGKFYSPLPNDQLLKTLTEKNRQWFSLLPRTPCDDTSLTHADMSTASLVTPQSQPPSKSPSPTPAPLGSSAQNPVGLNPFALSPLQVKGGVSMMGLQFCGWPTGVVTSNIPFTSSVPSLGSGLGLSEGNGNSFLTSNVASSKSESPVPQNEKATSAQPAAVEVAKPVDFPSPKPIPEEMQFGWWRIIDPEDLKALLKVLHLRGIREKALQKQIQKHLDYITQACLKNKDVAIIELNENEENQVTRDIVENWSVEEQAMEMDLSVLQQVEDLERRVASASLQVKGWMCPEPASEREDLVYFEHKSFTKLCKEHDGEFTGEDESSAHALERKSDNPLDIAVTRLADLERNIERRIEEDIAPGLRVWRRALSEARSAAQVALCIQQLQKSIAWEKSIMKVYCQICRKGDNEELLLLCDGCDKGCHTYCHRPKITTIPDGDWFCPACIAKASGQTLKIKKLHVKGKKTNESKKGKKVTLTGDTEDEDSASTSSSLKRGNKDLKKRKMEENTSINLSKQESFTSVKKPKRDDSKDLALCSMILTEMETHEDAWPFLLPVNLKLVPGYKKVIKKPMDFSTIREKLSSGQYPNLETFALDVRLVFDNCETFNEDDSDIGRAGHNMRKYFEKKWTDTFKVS
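AlphaScreen luminescence quantifies BAZ2B engagement of H3K14Ac peptide; the protein and biotinylated peptide are both at 50 nM final, buffer PBS pH 7.4 with 0.01% Tween-20, all steps at room temperature.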
L3MBTL1 inh = qHTS Assay for the Inhibitors of L3MBTL1 | 0.66% of 230,000 active | AlphaScreen L3MBTL1–H3K9me1 peptide binding | AID 485360, 2010 | Potency, µM (series often up to 57.1 µM), hits mostly inhibitors; note: nearly all actives have a fitted effect of over 60% in size
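First, the protein-peptide complex forms for 30 min at room temperature (L3MBTL1 50 nM, biotinylated H3K9me1 peptide 75 nM). Next, compounds are pin-transferred and incubated 30 min. Finally, AlphaScreen beads are added and read after 30 min.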
JMJD2A Tudor = qHTS Assay for Inhibitors of JMJD2A-Tudor Domain | AlphaScreen JMJD2A-Tudor / H3K4me3 peptide binding | Potency, µM (doses to about 114 µM), usual class: inhibitors | 4.4% of 390,000 active | AID 504339, 2011; note: nearly all actives have a fitted effect of over 50% in size
Each line names hits and unclear results; the compound was inactive in the other large screens. In the library only some 11% were active in any assay of this set; here they are far more common. Calls come from the whole dose curve; as a rule, active = well fitted inhibition curve with a large enough effect; inconclusive = small, poorly fitted or top-dose-only effect; inactive = no such curve, though single readings can be large or run the other way.

C/C(=N\NC(=O)c1cccnc1)c1ccc(OC2OCCOC2Oc2ccc(/C(C)=N/NC(=O)c3cccnc3)cc2)cc1 (stereo not given)	HP1b chromo inh inconclusive, JMJD2A Tudor 14.1µM
COC(=O)CC(NC(=S)NC(=O)c1ccccc1)c1ccc(Br)cc1 (stereo not given)	G9a block 40µM (no result: L3MBTL1 inh)
COc1ccc(CN2CCNC(=O)C2CC(=O)NC2CCOCC2)cc1C (stereo not given)	G9a block 40µM (no result: L3MBTL1 inh)
Cc1ccc(C(=O)c2cn(CC(=O)Nc3ccc4c(c3)OCCO4)c3nc(C)ccc3c2=O)cc1	none (no result: L3MBTL1 inh)
O=C(CN1C(=O)N/C(=C\c2ccccc2OCc2ccc(C(=O)O)cc2)C1=O)Nc1ccc(F)cc1	HP1b chromo inh inconclusive, BAZ2B inh 71µM (no result: L3MBTL1 inh)
Cc1[nH]c2ccc(C(=O)OC(C)C(=O)N(C)c3ccccc3)cc2c1C (stereo not given)	HP1b chromo inh inconclusive, BAZ2B inh 50µM, JMJD2A Tudor inconclusive
COc1ccc(C2=Nn3c(nnc3-c3ccccc3O)SC2)cc1OC	none (no result: HP1b chromo inh, G9a block, BAZ2B inh, L3MBTL1 inh)
Cn1c(SCc2ccccc2F)nnc1-c1ccccn1	BAZ2B inh 56.2µM
Cc1nc2ccccc2c(=O)n1-c1ccc(NC(=O)c2ccccc2[N+](=O)[O-])cc1	none (no result: L3MBTL1 inh)
O=C(O)c1cnn(-c2ccccc2)c1-c1ccncc1	G9a block 50µM, BAZ2B inh inconclusive (no result: L3MBTL1 inh)
CC(C)(C)C1CCc2c(sc(NC(=O)c3cccc(Cl)c3)c2C(=O)NCc2ccco2)C1 (stereo not given)	none (no result: L3MBTL1 inh)
COc1cc(NC(=O)CCNS(=O)(=O)c2ccc3c(c2)CCN3C(=O)C2CC2)cc(OC)c1	none (no result: L3MBTL1 inh)
Cc1cc(C)nc(N/N=C/c2ccc(N3CCOCC3)cc2)n1	none
CCCCSc1nc(NCc2ccco2)c2c3c(sc2n1)COC(C)(C)C3	G9a block 50µM
CCOC(=O)CC(NC(=O)CCc1c(C)nc2cc(-c3ccccc3)nn2c1C)c1ccc(C)cc1 (stereo not given)	none (no result: L3MBTL1 inh)
CCOc1ccc(C(=O)/C=C/c2ccc(OC)c(OC)c2)cc1	G9a block inconclusive
CCC(=O)C1=C(c2cccc([N+](=O)[O-])c2)N(C(=O)CC)n2c(nnc2C2CCCCC2)S1	none (no result: L3MBTL1 inh)
Cc1ccc2nc(SCC(=O)Nc3ncccn3)[nH]c2c1	BAZ2B inh inconclusive (no result: G9a block, L3MBTL1 inh)
Cc1nc(NC(=O)C2CCCC2)sc1Cc1ccc2c(c1)OCO2	G9a block inconclusive, BAZ2B inh 50µM, JMJD2A Tudor inconclusive
Cc1ccc(NC(=O)Cn2c(=O)n(CC3CCC(C(=O)NC(C)C)CC3)c(=O)c3sccc32)cc1 (stereo not given)	none (no result: L3MBTL1 inh)
Cc1ccc(NC(=O)CSc2nc3ccccc3c3nc(CCn4c(C)nc5ccccc54)nn23)cc1F	none (no result: L3MBTL1 inh)
Cn1cc(C(=O)O)c(=O)c2cc(S(=O)(=O)N3CCOCC3)ccc21	none (no result: L3MBTL1 inh)
S=c1[nH]nc(C2CCCCC2)n1/N=C/c1ccc(Br)s1	G9a block 8.91µM
Cc1ccc(Nc2nc(N)nc(CSC(=S)N3CCN(c4ccccc4)CC3)n2)cc1	G9a block 35µM, BAZ2B inh inconclusive, L3MBTL1 inh inconclusive, JMJD2A Tudor inconclusive
O=[N+]([O-])c1ccc(Cl)c2c1C1C=CCC1C(c1ccccn1)N2 (stereo not given)	HP1b chromo inh inconclusive, G9a block 20µM, BAZ2B inh 45µM, L3MBTL1 inh inconclusive, JMJD2A Tudor 40µM
Cc1ccc(C(=O)N/N=C\c2ccc(-c3ccc(Cl)cc3)o2)cn1	none
Cc1ccc(S(=O)(=O)N(C)/N=C/c2ccc(C(=O)O)cc2)cc1	G9a block 45µM (no result: L3MBTL1 inh)
Cc1ccc(S(=O)(=O)c2nc(Cc3ccccc3)oc2N2CCOCC2)cc1	G9a block 2.2µM, JMJD2A Tudor inconclusive
CC(=O)N1CCN(C(=S)c2ccc(-c3ccc(Cl)cc3)o2)CC1	G9a block 3.98µM, JMJD2A Tudor inconclusive
COc1ccc2nc(SCC(=O)NC(C)c3ccccc3)[nH]c2c1 (stereo not given)	none
COc1ccc(/C=N/Nc2nc(-c3ccc(C)cc3)c(NC(C)=O)s2)cc1OC	HP1b chromo inh inconclusive, BAZ2B inh inconclusive (no result: G9a block)
Cc1ccc(C(=O)Nc2ccc(C(=O)OCc3cc(=O)n4c5c(sc4n3)CCCC5)cc2)cc1	none (no result: L3MBTL1 inh)
O=C(O)Cc1cn(-c2ccccc2)nc1-c1ccccc1	none

Bioassay records as filed in PubChem BioAssay.
